Calls of active or inactive are those of the source. Rule for the calls: active = hit-call score of the fitted dose curve at least 0.9, where 1 is the maximum; inconclusive = response in the unintended direction; inactive = score below 0.9.
Biological target: rat CYP2C11, Cyp2c11 (gene 29277) (UniProt P08683)
Assay: NVS_ADME_rCYP2C11: NovaScreen (NVS) CYP450-related Enzyme Activity (ADME) Assay for rat CYP2C11 (AID 2283118)
Summary of the method: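 Cell-free recombinant rat enzyme with fluorescent substrate; readout 0.33 h after dosing, loss of signal versus acetonitrile control. Initial duplicate single-point at 10 uM; actives rerun in concentration series.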

Sequence of rat CYP2C11, Cyp2c11 (gene 29277) (P08683 whole entry, looked up): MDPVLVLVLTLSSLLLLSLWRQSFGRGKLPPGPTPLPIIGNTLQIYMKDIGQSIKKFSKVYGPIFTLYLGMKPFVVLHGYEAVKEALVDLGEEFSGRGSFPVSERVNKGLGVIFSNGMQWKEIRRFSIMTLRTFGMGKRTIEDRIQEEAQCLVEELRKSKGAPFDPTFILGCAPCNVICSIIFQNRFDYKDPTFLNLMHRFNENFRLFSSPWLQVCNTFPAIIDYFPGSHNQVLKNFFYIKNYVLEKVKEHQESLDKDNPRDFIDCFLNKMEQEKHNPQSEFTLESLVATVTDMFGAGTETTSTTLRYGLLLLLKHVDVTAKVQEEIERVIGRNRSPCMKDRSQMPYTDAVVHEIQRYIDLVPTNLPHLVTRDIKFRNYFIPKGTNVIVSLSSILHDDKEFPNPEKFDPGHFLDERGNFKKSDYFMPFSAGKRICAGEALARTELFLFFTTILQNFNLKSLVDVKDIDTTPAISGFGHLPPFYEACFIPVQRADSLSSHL

Row | SMILES | AC50 | outcome
1 | CC1COC(Cn2cncn2)(c2ccc(Oc3ccc(Cl)cc3)cc2Cl)O1 (stereo not drawn) | 1730 nM (active) | –
2 | OC(c1ccc(Cl)cc1)(c1cncnc1)c1ccccc1Cl (stereo not drawn) | 6580 nM (active) | –
3 | CS/C(C)=N/OC(=O)N(C)SN(C)C(=O)O/N=C(\C)SC | 3660 nM (active) | –
4 | CCCN(CCC)c1c([N+](=O)[O-])cc(S(N)(=O)=O)cc1[N+](=O)[O-] | – | inactive
5 | CCCC1COC(Cn2cncn2)(c2ccc(Cl)cc2Cl)O1 (stereo not drawn) | 1450 nM (active) | –
6 | CCOC(=O)CC(SP(=S)(OC)OC)C(=O)OCC (stereo not drawn) | 399 nM (active) | –
7 | CO/C=C(/C(=O)OC)c1ccccc1Oc1cc(Oc2ccccc2C#N)ncn1 | 2810 nM (active) | –
8 | CCOP(=S)(OCC)SCn1c(=O)oc2cc(Cl)ccc21 | 993 nM (active) | –
9 | Fc1ccc(Oc2ccnc3cc(Cl)cc(Cl)c23)cc1 | 15600 nM (active) | –
10 | COc1ccc(C(c2ccc(OC)cc2)C(Cl)(Cl)Cl)cc1 | – | inactive
11 | Cc1ccc(-c2c(Cl)nc(C#N)n2S(=O)(=O)N(C)C)cc1 | 6130 nM (active) | –
12 | N#CC(CCc1ccc(Cl)cc1)(Cn1cncn1)c1ccccc1 (stereo not drawn) | 267 nM (active) | –
13 | COC(=O)N(OC)c1ccccc1COc1ccn(-c2ccc(Cl)cc2)n1 | 809 nM (active) | –

Reference: PubChem BioAssay (EPA / NIEHS)
